Test results reported in the supplement of paper PMC10849652.
Of roughly 8,800 targets only a part is listed; those with a hit were picked by preference. About 0.5% of all pairs of compound and target were hits. Unmarked numbers belong to inactive results.

Experiments:
Experiment in all cases: log2 fold change, soluble protein after heating vs DMSO (PISA); higher = thermal stabilisation; K562 lysate, 10 uM; active = over 0.2 and 3.5 SD of the protein, either way, in both replicates (recomputed)
vemurafenib = compound: CCCS(=O)(=O)Nc1ccc(F)c(C(=O)c2c[nH]c3ncc(-c4ccc(Cl)cc4)cc23)c1F [vemurafenib]
Outline: (§1)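 To prepare the extract, K562 pellets were dounce-homogenised in PBS pH 7.4 with 1 mM MgCl2, giving crude material at 1 mg/mL protein. This was treated with 10 μM compound for 30 min, then heated in aliquots for 3 min over 48°C-58°C before pooling and addition of NP-40 to 0.5% at 4°C. Centrifugation at 21,000xg for 90 min left soluble protein in the supernatant, which TMTpro 16plex LC-MS/MS quantified with equalised channel sums. Results are log-two fold changes in thermal stability compared with solvent controls, from duplicates.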

[1] = compound: CCCS(=O)(=O)Nc1ccc(F)c(C(=O)c2c[nH]c3ncc(Cl)cc23)c1F
Outline: as §1

barasertib = compound: CCN(CCCOc1ccc2c(Nc3cc(CC(=O)Nc4cccc(F)c4)[nH]n3)ncnc2c1)CCOP(=O)(O)O [barasertib]
Outline: as §1

[2] = compound: CC[C@@H]1C(=O)N(C)c2cnc(Nc3ccc(C(=O)NC4CCN(C)CC4)cc3OC)nc2N1C1CCCC1
Outline: as §1

volasertib = compound: CC[C@@H]1C(=O)N(C)c2cnc(Nc3ccc(C(=O)N[C@H]4CC[C@H](N5CCN(CC6CC6)CC5)CC4)cc3OC)nc2N1C(C)C [volasertib]
Outline: as §1

[3] = compound: CCn1c(C(=O)N(C2CC2)C2CC2)cc2c3c(ncn3C)c(Nc3cc(C)n(C)n3)nc21
Outline: as §1

[4] = compound: CCn1cc(-c2ccnc3[nH]c(-c4cccc(CN(C)C)c4)cc23)c(-c2ccc(NC(=O)N(C)C)cc2)n1
Outline: as §1

[5] = compound: CN1CCC(CNc2ccc3ncc(-c4cccc(OC(F)(F)F)c4)n3n2)CC1
Outline: as §1

saracatinib = compound: CN1CCN(CCOc2cc(OC3CCOCC3)c3c(Nc4c(Cl)ccc5c4OCO5)ncnc3c2)CC1 [saracatinib]
Outline: as §1

sotrastaurin = compound: CN1CCN(c2nc(C3=C(c4c[nH]c5ccccc45)C(=O)NC3=O)c3ccccc3n2)CC1 [sotrastaurin]
Outline: as §1

UniProt Q4G0P3, sequence (Q4G0P3 whole entry, looked up): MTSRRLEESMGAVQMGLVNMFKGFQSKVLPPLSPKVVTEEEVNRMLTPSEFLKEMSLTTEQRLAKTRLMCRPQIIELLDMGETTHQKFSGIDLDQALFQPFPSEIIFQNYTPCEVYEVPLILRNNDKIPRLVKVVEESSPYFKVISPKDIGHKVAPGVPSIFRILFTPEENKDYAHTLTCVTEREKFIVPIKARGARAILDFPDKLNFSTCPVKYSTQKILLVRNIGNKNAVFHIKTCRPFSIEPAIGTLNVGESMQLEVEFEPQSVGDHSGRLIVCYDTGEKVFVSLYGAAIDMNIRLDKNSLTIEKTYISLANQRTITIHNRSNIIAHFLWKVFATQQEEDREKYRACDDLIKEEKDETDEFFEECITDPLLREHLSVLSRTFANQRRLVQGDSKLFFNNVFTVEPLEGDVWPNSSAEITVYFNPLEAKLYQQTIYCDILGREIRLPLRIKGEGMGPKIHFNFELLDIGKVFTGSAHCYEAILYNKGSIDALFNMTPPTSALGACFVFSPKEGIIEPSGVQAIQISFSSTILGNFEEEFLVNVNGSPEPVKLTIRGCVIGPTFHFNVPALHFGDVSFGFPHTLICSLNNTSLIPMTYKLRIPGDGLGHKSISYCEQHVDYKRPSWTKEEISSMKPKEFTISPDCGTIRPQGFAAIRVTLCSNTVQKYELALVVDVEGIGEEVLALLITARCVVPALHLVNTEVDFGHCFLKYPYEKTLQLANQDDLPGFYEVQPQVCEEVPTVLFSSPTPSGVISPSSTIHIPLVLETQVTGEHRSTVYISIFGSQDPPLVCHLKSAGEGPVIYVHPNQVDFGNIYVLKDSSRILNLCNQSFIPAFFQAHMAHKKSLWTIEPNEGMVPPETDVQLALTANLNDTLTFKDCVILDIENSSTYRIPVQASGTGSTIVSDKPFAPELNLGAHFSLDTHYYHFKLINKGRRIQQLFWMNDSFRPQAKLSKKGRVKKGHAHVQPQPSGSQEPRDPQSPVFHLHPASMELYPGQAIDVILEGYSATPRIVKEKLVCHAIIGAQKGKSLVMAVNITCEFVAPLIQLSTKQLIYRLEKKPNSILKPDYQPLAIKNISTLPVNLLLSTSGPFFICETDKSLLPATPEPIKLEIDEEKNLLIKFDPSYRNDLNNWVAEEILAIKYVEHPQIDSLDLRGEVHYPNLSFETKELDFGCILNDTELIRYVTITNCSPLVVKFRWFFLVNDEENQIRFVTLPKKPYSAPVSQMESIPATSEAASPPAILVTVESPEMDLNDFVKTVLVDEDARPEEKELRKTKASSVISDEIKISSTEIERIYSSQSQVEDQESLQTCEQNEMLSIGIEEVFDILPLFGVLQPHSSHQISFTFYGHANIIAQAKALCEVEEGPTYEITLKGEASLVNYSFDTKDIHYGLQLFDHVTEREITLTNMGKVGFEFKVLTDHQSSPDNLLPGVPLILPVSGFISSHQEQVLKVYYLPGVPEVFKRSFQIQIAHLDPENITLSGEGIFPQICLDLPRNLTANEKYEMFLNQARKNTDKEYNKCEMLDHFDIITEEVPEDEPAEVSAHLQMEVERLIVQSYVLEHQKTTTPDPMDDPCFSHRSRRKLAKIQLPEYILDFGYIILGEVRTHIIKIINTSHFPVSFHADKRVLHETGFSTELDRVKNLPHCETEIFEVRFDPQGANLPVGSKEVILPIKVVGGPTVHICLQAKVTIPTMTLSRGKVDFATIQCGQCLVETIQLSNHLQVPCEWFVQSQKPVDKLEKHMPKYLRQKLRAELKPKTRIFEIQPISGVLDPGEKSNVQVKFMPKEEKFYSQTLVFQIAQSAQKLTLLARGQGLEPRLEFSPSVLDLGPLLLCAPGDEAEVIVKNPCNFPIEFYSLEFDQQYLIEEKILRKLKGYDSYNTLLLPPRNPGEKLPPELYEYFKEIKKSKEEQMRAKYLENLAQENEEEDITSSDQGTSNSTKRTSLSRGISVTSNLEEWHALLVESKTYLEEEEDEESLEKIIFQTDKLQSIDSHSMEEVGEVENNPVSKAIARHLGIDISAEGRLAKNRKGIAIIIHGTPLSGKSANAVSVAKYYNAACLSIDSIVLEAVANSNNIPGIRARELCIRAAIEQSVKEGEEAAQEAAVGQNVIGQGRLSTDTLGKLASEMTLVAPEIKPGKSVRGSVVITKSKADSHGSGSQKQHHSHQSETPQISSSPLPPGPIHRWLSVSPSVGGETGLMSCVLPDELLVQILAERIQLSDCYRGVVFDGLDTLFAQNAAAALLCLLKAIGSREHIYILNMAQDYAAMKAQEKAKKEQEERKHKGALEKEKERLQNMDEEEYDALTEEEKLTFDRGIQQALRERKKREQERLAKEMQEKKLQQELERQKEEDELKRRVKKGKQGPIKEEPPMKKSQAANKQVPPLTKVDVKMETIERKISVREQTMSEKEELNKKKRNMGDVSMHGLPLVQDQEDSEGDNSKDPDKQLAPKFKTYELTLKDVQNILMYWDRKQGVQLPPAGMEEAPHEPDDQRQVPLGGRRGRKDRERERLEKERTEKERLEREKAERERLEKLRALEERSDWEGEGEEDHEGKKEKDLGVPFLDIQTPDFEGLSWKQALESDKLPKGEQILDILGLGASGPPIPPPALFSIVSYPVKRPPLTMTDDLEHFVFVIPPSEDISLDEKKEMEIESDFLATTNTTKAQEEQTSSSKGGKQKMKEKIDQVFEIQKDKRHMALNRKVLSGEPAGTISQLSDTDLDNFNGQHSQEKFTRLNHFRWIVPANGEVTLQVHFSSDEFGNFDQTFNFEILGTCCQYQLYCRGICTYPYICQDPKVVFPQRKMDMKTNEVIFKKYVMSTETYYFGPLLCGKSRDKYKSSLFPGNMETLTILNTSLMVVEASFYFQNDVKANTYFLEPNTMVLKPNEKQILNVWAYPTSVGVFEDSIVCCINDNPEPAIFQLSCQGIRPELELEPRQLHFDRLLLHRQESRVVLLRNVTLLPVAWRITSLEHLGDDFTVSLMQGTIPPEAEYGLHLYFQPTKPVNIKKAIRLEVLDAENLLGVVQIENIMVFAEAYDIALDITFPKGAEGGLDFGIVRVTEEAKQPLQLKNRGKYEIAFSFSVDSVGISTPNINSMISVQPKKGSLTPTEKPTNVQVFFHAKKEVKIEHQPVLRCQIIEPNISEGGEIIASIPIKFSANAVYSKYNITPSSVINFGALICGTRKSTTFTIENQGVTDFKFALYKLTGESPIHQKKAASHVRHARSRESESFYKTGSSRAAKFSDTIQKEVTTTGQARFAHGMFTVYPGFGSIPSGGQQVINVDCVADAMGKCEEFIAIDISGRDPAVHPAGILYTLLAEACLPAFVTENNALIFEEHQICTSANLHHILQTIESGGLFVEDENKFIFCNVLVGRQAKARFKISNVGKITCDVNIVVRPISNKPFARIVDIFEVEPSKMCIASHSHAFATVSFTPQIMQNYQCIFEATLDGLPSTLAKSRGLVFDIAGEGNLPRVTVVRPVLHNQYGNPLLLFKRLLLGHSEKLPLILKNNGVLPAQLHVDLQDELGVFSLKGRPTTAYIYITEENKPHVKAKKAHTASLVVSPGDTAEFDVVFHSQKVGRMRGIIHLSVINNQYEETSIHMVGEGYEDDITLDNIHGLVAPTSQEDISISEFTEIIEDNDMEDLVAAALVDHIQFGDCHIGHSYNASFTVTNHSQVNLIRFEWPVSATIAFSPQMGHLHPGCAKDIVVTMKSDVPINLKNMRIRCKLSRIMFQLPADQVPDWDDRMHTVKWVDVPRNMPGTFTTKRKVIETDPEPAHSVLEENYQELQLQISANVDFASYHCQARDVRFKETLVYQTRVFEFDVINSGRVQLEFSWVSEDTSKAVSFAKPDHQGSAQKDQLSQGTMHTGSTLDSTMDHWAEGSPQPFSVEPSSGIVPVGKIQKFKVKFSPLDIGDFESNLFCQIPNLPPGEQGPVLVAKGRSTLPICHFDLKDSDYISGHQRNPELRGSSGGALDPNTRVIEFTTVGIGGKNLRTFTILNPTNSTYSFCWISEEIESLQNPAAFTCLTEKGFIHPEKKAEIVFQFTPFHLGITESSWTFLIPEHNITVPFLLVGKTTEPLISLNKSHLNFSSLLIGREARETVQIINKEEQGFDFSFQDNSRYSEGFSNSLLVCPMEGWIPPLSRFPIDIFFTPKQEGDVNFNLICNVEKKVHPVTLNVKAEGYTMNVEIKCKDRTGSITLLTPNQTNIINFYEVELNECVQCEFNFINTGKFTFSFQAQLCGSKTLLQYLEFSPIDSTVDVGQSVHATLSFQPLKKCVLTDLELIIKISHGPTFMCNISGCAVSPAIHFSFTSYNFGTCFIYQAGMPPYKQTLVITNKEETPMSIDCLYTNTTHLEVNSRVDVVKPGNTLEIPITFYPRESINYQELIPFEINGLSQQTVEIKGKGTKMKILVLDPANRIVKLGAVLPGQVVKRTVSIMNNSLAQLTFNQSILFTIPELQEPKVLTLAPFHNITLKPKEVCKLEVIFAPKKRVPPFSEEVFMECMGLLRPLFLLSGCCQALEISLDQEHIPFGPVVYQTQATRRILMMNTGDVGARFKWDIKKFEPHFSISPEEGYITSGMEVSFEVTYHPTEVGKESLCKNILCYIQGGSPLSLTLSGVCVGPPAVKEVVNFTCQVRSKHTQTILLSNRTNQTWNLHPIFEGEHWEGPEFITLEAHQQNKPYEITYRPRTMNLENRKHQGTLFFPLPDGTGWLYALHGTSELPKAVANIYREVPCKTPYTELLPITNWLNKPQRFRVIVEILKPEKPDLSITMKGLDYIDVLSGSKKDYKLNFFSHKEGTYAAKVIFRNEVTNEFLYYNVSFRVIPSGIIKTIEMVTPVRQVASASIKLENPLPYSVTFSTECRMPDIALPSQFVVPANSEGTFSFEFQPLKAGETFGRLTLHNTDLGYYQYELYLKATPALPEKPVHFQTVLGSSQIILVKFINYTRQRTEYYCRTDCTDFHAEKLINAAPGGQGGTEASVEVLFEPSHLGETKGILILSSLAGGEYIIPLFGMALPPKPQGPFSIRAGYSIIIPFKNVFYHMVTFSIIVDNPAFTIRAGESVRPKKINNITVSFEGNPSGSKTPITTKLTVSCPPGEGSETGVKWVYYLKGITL

Target	log2 fold change (vemurafenib)	log2 fold change [1]	log2 fold change (barasertib)	log2 fold change [2]	log2 fold change (volasertib)	log2 fold change [3]	log2 fold change [4]	log2 fold change [5]	log2 fold change (saracatinib)	log2 fold change (sotrastaurin)
INTS5 (UniProt Q6P9B9)	0.052	-0.167	0.044	0.042	0.223	0.023	0.029	-0.072	0.069	-0.092
GUSB (UniProt P08236)	0.013	0.028	-0.024	-0.049	0.053	0.027	-0.561 (active)	0.355 (active)	-0.008	0.038
INTS1 (UniProt Q8N201)	0.042	-0.096	-0.01	0.044	-0.033	0.007	0.06	-0.041	0	-0.002
IARS (UniProt P41252)	0.004	0.011	0.026	-0.086	-0.079	0.048	0.044	-0.111	0.006	0.014
IL18R1 (UniProt Q13478)	0.074	-0.026	0.061	0.087	0.044	-0.184	-0.284	0.085	0.023	-0.064
GNE isoform 2 (UniProt Q9Y223)	0.024	0.027	0.03	-0.107	-0.095	0.039	0.008	-0.053	-0.003	-0.029
HDAC10 (UniProt Q969S8)	0.142	-0.093	0.009	-0.052	-0.056	-0.117	-0.026	0.02	-0.052	-0.069
GORASP1 (UniProt Q9BQQ3)	0.011	-0.016	–	-0.065	0.092	-0.019	-0.025	0.08	0.03	0.016
HMGN5 (UniProt Q5JSK9)	–	-0.013	-0.03	0.039	0.054	–	–	–	–	–
HYDIN (UniProt Q4G0P3)	-0.075	0.081	–	0.089	0.021	0.76	–	–	0.028	–
HMGA1 isoform 2 (UniProt P17096)	–	0.019	–	–	0.034	0.027	0.875 (active)	-0.339	0.053	-0.106
IGF2BP2 isoform 6 (UniProt Q9Y6M1)	–	-0.003	–	–	-0.153	–	–	–	–	–
HTT (UniProt P42858)	-0.083	–	0.044	-0.063	–	0.052	-0.039	0.152	-0.033	0.01
GNB4 (UniProt Q9HAV0)	–	0.089	-0.046	-0.018	-0.036	0.016	0.001	0.166	-0.165	-0.04
ITPRIP (UniProt Q8IWB1)	–	–	–	–	–	–	–	–	-0.143	–
KATNBL1 (UniProt Q9H079)	-0.011	-0.03	–	0.284	0.039	–	-0.105	0.055	-0.068	-0.004
ITM2B (UniProt Q9Y287)	0.021	–	0.258	–	–	-0.012	-0.141	0.069	-0.053	-0.012
HNRNPD (UniProt D6RF44)	–	–	–	–	–	–	–	–	–	0.079
HOMER3 (UniProt Q9NSC5)	–	0.123	-0.129	–	-0.011	–	0.037	-0.071	–	0.028
